Measured values as given in the supplement of paper PMC10849652.
Targets with a hit are over-represented here; the source holds about 7,900 in all. About 0.6% of all pairs of compound and target were hits.

Assays:
Assay in all cases: log2 fold change, soluble protein after heating vs DMSO (PISA); higher = thermal stabilisation; K562 cells, 10 uM, 30 min; active = over 0.2 and 3.5 SD of the protein, either way, in both replicates (recomputed)
[1] = compound: COC1=CC=C(C=C1)CN2C=CC3=C2C=C(C=C3)C(=O)NO
Procedure, shortened: (§1)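 K562 cells at 2×10^6 cells/mL were treated for 30 min with 10 μM compound, and aliquots were heated for 3 min over 48°C-58°C before pooling. Extraction used PBS with 0.5% NP-40 at 4°C, and soluble protein was the supernatant after 21,000xg for 90 min, measured by TMTpro 16plex LC-MS/MS with channel sums equalised. Thermal stability values, relative to control samples and from duplicates, are log2 fold changes.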

[2] = compound: CON(C)C(=O)N1N=C(c2cc(F)ccc2F)S[C@@]1(CCCN)c1ccccc1 [filanesib]
Procedure, shortened: as §1

[3] = compound: CO[C@H]1C[C@@H]2CC[C@@H](C)[C@@](O)(O2)C(=O)C(=O)N2CCCC[C@H]2C(=O)O[C@H]([C@H](C)C[C@@H]2CC[C@H](n3cnnn3)[C@H](OC)C2)CC(=O)[C@H](C)/C=C(\C)[C@@H](O)[C@@H](OC)C(=O)[C@H](C)C[C@H](C)/C=C/C=C/C=C/1C [zotarolimus]
Procedure, shortened: as §1

[4] = compound: COc1cc(C(=O)O)ccc1NC(=O)[C@@H]1N[C@@H](CC(C)(C)C)[C@](C#N)(c2ccc(Cl)cc2F)[C@H]1c1cccc(Cl)c1F [idasanutlin]
Procedure, shortened: as §1

[5] = compound: COc1cc(Nc2ncc3c(n2)-c2ccc(Cl)cc2C(c2c(F)cccc2OC)=NC3)ccc1C(=O)O [alisertib]
Procedure, shortened: as §1

[6] = compound: COc1cc2nc(-c3cc(F)ccc3O)nc(N[C@@H]3CNC[C@H]3C(C)(C)O)c2cc1OC
Procedure, shortened: as §1

[7] = compound: COc1cc2ncnc(Nc3ccc(F)c(Cl)c3)c2cc1OCCCN1CCOCC1 [gefitinib]
Procedure, shortened: as §1

[8] = compound: COc1cccc2cc(-c3nc([C@H]4CC[C@H](C(=O)O)CC4)n4ncnc(N)c34)[nH]c12
Procedure, shortened: as §1

[9] = compound: CS(=O)(=O)CCNCc1ccc(-c2ccc3ncnc(Nc4ccc(OCc5cccc(F)c5)c(Cl)c4)c3c2)o1 [lapatinib]
Procedure, shortened: as §1

[10] = compound: CS(=O)(=O)N1CCN(Cc2cc3nc(-c4cccc5[nH]ncc45)nc(N4CCOCC4)c3s2)CC1 [pictilisib]
Procedure, shortened: as §1

[11] = compound: CS(=O)(=O)c1ccc(-c2cnc(N)c(C(=O)Nc3ccccc3)n2)cc1
Procedure, shortened: as §1

[12] = compound: C[C@@H](Oc1cc(-c2cnn(C3CCNCC3)c2)cnc1N)c1c(Cl)ccc(F)c1Cl [crizotinib]
Procedure, shortened: as §1

[13] = compound: C[C@@H]1COCCN1C2=NC(=NC(=C2)C3(CC3)S(=O)(=O)C)C4=C5C=CNC5=CC=C4
Procedure, shortened: as §1

[14] = compound: C[C@H](C1=CC=C(C=C1)C(=O)NC2=C3C=CNC3=NC=C2)N
Procedure, shortened: as §1

[15] = compound: C[C@H](Nc1ncnc2nc[nH]c12)c1cc2cccc(Cl)c2c(=O)n1-c1ccccc1 [duvelisib]
Procedure, shortened: as §1

[16] = compound: Cc1cc(Nc2cc(CN3CCOCC3)c3nc(C)c(Cc4ccc(Cl)cc4F)n3n2)n[nH]1 [gandotinib]
Procedure, shortened: as §1

[17] = compound: Cc1cc(Nc2cc(N3CCN(C)CC3)nc(Sc3ccc(NC(=O)C4CC4)cc3)n2)n[nH]1 [tozasertib]
Procedure, shortened: as §1

[18] = compound: Cc1cc(SCc2sc(-c3ccc(C(F)(F)F)cc3)nc2C)ccc1OCC(=O)O
Procedure, shortened: as §1

[19] = compound: Cc1ccc(-n2nc(C(C)(C)C)cc2NC(=O)Nc2ccc(OCCN3CCOCC3)c3ccccc23)cc1 [doramapimod]
Procedure, shortened: as §1

[20] = compound: Cc1ccc(C(=O)N(CCCN)[C@@H](c2nc3cc(Cl)ccc3c(=O)n2Cc2ccccc2)C(C)C)cc1 [ispinesib]
Procedure, shortened: as §1

Measured: log2 fold change

MDC1 (UniProt Q14676)
UniProt Q14676, sequence (Q14676 whole entry, looked up): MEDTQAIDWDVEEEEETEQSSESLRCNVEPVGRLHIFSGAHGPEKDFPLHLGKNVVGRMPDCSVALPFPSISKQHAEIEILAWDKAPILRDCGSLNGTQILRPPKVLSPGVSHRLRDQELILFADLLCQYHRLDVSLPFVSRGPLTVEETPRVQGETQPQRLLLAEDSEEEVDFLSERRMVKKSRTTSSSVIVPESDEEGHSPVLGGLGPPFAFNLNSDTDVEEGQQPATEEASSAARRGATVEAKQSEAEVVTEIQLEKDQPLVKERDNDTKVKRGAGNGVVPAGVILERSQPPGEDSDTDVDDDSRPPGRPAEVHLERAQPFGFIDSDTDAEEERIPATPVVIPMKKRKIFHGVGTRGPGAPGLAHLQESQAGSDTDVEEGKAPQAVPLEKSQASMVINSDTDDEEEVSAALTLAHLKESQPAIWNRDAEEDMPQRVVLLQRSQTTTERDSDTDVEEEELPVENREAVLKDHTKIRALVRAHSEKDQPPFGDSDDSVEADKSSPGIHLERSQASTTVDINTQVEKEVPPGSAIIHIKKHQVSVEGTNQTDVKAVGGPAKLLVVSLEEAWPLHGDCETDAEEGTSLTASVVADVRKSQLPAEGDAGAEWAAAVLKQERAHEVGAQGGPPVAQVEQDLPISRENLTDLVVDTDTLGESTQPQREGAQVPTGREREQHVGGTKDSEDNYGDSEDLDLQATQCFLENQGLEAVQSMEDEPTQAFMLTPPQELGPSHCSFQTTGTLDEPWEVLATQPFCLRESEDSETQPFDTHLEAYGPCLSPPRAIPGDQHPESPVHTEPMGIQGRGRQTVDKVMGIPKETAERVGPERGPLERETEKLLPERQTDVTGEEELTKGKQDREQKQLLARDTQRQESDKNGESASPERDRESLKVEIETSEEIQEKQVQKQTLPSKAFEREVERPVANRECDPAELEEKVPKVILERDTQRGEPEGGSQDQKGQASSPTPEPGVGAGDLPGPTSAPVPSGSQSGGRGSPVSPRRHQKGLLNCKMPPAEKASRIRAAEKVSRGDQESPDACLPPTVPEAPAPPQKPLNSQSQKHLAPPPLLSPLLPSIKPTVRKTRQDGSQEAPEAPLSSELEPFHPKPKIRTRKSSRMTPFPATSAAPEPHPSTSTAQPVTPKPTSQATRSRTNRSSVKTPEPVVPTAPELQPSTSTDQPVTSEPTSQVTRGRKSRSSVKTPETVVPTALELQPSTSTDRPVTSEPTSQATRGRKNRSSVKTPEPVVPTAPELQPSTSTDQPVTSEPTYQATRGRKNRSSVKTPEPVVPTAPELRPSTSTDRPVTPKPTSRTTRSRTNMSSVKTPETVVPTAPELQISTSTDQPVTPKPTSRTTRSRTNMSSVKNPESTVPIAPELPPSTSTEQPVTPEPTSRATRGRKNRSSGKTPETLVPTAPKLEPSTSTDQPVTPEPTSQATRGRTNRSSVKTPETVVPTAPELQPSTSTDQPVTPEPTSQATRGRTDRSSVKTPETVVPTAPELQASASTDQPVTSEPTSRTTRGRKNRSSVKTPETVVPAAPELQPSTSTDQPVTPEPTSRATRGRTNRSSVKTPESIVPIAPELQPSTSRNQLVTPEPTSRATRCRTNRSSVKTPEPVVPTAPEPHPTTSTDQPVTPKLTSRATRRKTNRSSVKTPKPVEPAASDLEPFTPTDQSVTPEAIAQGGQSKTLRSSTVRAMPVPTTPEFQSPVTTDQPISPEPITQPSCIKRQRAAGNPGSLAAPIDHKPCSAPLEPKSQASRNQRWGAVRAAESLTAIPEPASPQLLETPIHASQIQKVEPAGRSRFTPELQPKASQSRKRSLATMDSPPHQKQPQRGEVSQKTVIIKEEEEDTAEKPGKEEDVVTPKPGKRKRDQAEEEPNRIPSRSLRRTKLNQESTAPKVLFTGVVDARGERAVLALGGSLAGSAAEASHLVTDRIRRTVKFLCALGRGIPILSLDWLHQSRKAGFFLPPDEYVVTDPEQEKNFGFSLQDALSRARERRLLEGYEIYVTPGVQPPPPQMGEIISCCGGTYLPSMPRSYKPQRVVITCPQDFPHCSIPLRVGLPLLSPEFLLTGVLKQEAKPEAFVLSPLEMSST
inactive: [1] -0.055 | [2] 0.223 | [3] 0.005 | [4] 0.283 | [5] -0.028 | [6] -0.01 | [7] 0.032 | [8] -0.045 | [9] 0.077 | [10] 0.08 | [11] -0.053 | [12] -0.109 | [13] 0.041 | [14] 0.107 | [15] -0.057 | [16] 0.423 | [17] -0.154 | [18] -0.031 | [19] 0.178 | [20] -0.217

MDN1 (UniProt Q9NU22)
inactive: [1] 0.066 | [2] -0.095 | [3] -0.002 | [4] -0.058 | [5] -0.056 | [6] -0.031 | [7] -0.003 | [8] 0.022 | [9] -0.005 | [10] 0.001 | [11] -0.072 | [12] -0.135 | [13] 0.094 | [14] 0.002 | [15] 0.024 | [16] -0.156 | [17] -0.052 | [18] 0.063 | [19] -0.005 | [20] -0.117

IRF2BPL (UniProt Q9H1B7)
UniProt Q9H1B7, sequence (Q9H1B7 whole entry, looked up): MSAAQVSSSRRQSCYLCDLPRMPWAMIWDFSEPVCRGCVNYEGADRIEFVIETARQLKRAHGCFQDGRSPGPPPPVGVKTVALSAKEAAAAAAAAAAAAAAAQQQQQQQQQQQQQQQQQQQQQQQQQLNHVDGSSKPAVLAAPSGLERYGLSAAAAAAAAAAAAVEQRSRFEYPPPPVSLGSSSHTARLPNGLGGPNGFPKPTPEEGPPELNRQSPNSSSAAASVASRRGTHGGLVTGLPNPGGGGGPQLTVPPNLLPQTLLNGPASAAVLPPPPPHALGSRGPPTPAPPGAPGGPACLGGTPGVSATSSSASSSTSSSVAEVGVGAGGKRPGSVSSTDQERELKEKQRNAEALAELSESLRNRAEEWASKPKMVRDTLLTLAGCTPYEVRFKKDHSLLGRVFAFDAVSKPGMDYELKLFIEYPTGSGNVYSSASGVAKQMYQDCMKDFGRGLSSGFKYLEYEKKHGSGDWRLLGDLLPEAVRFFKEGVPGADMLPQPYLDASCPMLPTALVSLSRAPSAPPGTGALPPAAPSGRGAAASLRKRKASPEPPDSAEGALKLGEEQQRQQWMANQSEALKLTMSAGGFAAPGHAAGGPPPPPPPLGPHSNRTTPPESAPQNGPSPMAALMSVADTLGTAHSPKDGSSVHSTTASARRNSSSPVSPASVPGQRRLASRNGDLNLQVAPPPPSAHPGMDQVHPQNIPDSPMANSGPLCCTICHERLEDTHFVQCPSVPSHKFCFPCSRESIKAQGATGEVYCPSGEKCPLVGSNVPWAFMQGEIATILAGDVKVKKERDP
inactive: [1] 0.283 | [2] -0.025 | [3] 0.029 | [4] 0.033 | [5] 0.058 | [6] 0.015 | [7] -0.016 | [8] -0.027 | [9] -0.015 | [10] 0.071 | [11] -0.034 | [12] 0.133 | [13] 0.249 | [14] -0.005 | [15] 0.106 | [16] -0.041 | [17] 0.034 | [18] 0.066 | [19] -0.061 | [20] -0.083

LBR (UniProt Q14739)
active: [16] -0.359
inactive: [1] -0.075 | [2] -0.065 | [3] -0.008 | [4] -0.196 | [5] -0.019 | [6] 0.079 | [7] 0.034 | [8] 0 | [9] -0.081 | [10] -0.191 | [11] 0.025 | [12] 0.152 | [13] 0.016 | [14] -0.031 | [15] -0.014 | [17] -0.026 | [18] 0.017 | [19] -0.02 | [20] -0.08

MAP2K2 (UniProt P36507)
inactive: [1] -0.014 | [2] -0.061 | [3] 0.018 | [4] 0 | [5] -0.103 | [6] -0.011 | [7] -0.011 | [8] 0.007 | [9] -0.069 | [10] -0.023 | [11] 0.013 | [12] -0.055 | [13] 0.069 | [14] -0.052 | [15] 0.02 | [16] -0.069 | [17] -0.041 | [18] -0.01 | [19] -0.038 | [20] -0.058

ILK (UniProt Q13418)
UniProt Q13418, sequence (Q13418 whole entry, looked up): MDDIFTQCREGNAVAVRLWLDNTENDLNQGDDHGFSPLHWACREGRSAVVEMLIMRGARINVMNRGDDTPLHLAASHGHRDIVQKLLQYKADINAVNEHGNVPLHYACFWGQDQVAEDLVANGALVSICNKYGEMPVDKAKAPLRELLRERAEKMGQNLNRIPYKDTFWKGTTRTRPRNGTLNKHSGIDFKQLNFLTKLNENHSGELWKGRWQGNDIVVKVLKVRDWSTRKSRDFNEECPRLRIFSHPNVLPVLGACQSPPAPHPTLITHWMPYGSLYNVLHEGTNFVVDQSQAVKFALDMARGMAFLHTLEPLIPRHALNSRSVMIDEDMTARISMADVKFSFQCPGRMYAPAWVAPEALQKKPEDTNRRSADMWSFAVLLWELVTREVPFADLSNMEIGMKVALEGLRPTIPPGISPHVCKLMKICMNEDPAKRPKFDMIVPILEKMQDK
inactive: [2] 0.023 | [3] -0.052 | [4] 0.021 | [5] 0.038 | [6] 0.036 | [7] 0.007 | [8] 0 | [9] -0.05 | [10] 0.068 | [11] 0.054 | [12] 0.038 | [13] -0.001 | [14] 0.046 | [15] 0.081 | [16] -0.039 | [17] -0.105 | [18] -0.046 | [19] -0.023 | [20] -0.153
active: [1] -0.444

MICOS13 (UniProt Q5XKP0)
UniProt Q5XKP0, sequence (Q5XKP0 whole entry, looked up): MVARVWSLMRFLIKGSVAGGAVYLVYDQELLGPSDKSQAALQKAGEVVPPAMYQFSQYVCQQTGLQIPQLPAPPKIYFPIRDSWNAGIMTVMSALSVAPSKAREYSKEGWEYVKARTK
inactive: [1] 0 | [2] -0.095 | [3] -0.048 | [4] -0.144 | [5] -0.014 | [6] -0.082 | [7] -0.032 | [8] 0.079 | [9] -0.063 | [10] -0.001 | [11] 0.049 | [12] -0.164 | [13] 0.156 | [14] -0.08 | [15] 0.031 | [16] -0.216 | [17] -0.047 | [18] -0.055 | [19] -0.027
active: [20] -0.257

ME2 (UniProt P23368)
UniProt P23368, sequence (P23368 whole entry, looked up): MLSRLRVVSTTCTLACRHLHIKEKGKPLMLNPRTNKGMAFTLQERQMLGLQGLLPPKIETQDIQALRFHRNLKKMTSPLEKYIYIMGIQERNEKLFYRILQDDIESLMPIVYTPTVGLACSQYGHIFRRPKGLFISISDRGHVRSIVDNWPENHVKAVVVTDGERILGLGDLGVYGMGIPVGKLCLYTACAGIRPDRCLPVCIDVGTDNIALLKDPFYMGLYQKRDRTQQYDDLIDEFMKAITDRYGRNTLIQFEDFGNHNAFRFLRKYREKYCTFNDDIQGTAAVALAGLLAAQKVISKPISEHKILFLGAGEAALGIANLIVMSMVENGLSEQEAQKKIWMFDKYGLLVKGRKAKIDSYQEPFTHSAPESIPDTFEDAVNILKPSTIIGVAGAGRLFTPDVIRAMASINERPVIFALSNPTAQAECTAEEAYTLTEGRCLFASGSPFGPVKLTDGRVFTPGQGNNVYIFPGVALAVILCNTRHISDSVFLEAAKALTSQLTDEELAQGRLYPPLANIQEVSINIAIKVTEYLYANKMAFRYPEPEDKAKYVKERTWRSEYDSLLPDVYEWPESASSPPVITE
active: [12] 0.282 | [20] 0.334
inactive: [1] -0.037 | [2] 0.012 | [3] -0.052 | [4] 0.196 | [5] 0.002 | [6] 0.076 | [7] 0.023 | [8] -0.046 | [9] -0.003 | [10] 0.056 | [11] -0.027 | [13] -0.048 | [14] 0.009 | [15] 0.043 | [16] -0.016 | [17] -0.001 | [18] -0.002 | [19] -0.016

MED16 (UniProt Q9Y2X0)
inactive: [1] -0.032 | [2] 0.062 | [3] -0.029 | [4] 0.144 | [5] -0.024 | [6] -0.063 | [7] 0.016 | [8] 0.005 | [9] 0.064 | [10] 0.011 | [11] -0.04 | [12] -0.072 | [13] -0.071 | [14] 0.06 | [15] -0.053 | [16] -0.098 | [17] -0.096 | [18] 0.063 | [19] 0.08 | [20] -0.097

KPNA1 (UniProt P52294)
UniProt P52294, sequence (P52294 whole entry, looked up): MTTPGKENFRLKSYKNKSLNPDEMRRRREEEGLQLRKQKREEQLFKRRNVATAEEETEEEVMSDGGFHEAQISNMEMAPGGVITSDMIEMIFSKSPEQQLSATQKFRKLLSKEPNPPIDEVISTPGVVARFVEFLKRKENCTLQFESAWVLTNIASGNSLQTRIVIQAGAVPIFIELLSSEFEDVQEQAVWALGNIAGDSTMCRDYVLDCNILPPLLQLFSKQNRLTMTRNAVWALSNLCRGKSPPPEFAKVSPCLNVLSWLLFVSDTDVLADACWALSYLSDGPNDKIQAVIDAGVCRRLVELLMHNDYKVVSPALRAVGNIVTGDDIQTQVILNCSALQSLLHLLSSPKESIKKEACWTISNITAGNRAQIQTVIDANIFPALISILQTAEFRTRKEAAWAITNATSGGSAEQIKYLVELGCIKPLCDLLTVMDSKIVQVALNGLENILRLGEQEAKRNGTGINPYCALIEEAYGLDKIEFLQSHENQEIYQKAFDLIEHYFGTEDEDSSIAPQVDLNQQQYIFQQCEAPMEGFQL
inactive: [1] -0.115 | [2] 0.072 | [3] 0.065 | [4] 0.019 | [5] 0.078 | [6] 0.083 | [7] 0.011 | [8] -0.042 | [9] 0.01 | [10] 0.094 | [11] -0.021 | [12] -0.169 | [13] -0.029 | [14] 0.084 | [15] 0.047 | [16] 0.01 | [17] 0.075 | [18] -0.008 | [19] 0.062 | [20] -0.012

LTN1 isoform 3 (UniProt O94822)
inactive: [1] 0 | [2] -0.009 | [3] 0.039 | [4] -0.136 | [5] 0.01 | [6] 0.04 | [7] -0.04 | [8] -0.108 | [9] -0.029 | [10] -0.157 | [11] -0.049 | [12] -0.136 | [13] -0.077 | [14] 0.128 | [15] -0.05 | [16] -0.234 | [17] 0.012 | [18] 0.11 | [19] 0.021 | [20] -0.229

LUZP1 (UniProt Q86V48)
inactive: [1] -0.08 | [3] -0.059 | [4] 0.03 | [5] -0.081 | [6] -0.036 | [7] 0.051 | [8] -0.117 | [9] 0.041 | [10] 0.07 | [11] 0.183 | [12] -0.259 | [13] -0.265 | [14] 0.191 | [15] -0.009 | [16] 0.058 | [17] 0.196 | [18] 0.206 | [19] 0.017 | [20] -0.138
active: [2] 0.552

KPNA6 (UniProt O60684)
inactive: [1] 0.193 | [2] 0.115 | [3] 0.169 | [4] -0.031 | [5] -0.01 | [6] 0.056 | [7] 0.048 | [8] -0.066 | [9] -0.018 | [10] -0.017 | [11] -0.01 | [12] -0.11 | [13] -0.011 | [14] 0.138 | [15] 0 | [16] -0.028 | [17] 0.046 | [18] 0.07 | [19] 0.046 | [20] -0.202

MFGE8 (UniProt Q08431)
inactive: [1] -0.129 | [2] 0.129 | [3] -0.03 | [4] 0.05 | [5] -0.147 | [6] 0.019 | [7] 0.069 | [8] -0.124 | [9] 0.079 | [10] 0.122 | [11] 0.063 | [12] 0.04 | [13] -0.129 | [14] 0.087 | [15] -0.052 | [16] -0.015 | [17] 0.085 | [18] 0.057 | [19] 0.046 | [20] -0.122

LNPK (UniProt Q9C0E8)
UniProt Q9C0E8, sequence (Q9C0E8 whole entry, looked up): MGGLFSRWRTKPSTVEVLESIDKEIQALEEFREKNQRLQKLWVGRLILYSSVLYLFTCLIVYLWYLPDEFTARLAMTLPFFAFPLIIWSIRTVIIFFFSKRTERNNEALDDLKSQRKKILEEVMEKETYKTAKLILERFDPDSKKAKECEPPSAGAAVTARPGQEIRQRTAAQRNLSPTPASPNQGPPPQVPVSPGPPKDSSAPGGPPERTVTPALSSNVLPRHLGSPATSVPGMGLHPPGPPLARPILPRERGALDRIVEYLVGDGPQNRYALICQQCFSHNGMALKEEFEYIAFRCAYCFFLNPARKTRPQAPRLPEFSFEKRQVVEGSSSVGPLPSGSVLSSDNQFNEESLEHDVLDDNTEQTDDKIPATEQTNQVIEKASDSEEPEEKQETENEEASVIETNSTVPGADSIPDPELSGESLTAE
inactive: [1] 0.007 | [2] -0.005 | [3] -0.049 | [4] -0.002 | [5] -0.034 | [6] 0.001 | [7] 0.025 | [8] 0.079 | [9] -0.008 | [10] 0.017 | [11] -0.016 | [12] 0.077 | [13] 0.007 | [14] -0.036 | [15] -0.017 | [16] -0.022 | [17] 0.002 | [18] -0.085 | [19] -0.044 | [20] 0.022

LPCAT3 (UniProt Q6P1A2)
inactive: [1] -0.067 | [3] -0.065 | [4] -0.086 | [5] -0.055 | [6] -0.117 | [7] -0.024 | [8] -0.017 | [9] 0.172 | [10] -0.011 | [11] 0.091 | [12] -0.121 | [13] 0.171 | [14] 0.006 | [15] -0.035 | [16] -0.167 | [17] -0.027 | [18] 0.027 | [19] -0.042
active: [2] -0.352 | [20] -0.696
